Source: PubChem BioAssay (NCATS)
Records with an inconclusive call do not appear. Where a call stands in place of a potency, no number is given. Active and inactive are the calls of the source. The call rests on the fitted dose curve; in most records, active means well fitted inhibition curve with a large enough effect; inconclusive means small, poorly fitted or top-dose-only effect; inactive means flat fitted curve, though single readings scatter.

system: CP247; assay: qHTS profiling for inhibitors of Plasmodium falciparum proliferation (AID 504749); further: nearly all actives have a fitted effect of over 60% in size; conditions: P. falciparum in erythrocytes, SYBR Green DNA, 72 h; series mostly up to 28.7 µM
Procedure, shortened: (§1)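 Readout was DNA-dye fluorescence from lysed cultures, ex 485/em 535 nm. Parasitized red cells had grown 72 h with compound; data scaled between 0.29 uM artemisinin and DMSO wells and corrected using vehicle-only plates.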

Compound | Potency
C[N+]1([O-])[C@@H]2CC(OC(=O)[C@@H](CO)c3ccccc3)C[C@@H]1[C@H]1O[C@H]12 (stereo partly drawn) | inactive
C[C@]12CC[C@H](O)CC1=CCC1C2CC[C@]2(C)C(=O)CC[C@@H]12 (stereo partly drawn) | inactive
ClC1=C(Cl)C2(Cl)C3C4CC(C5OC45)C3C1(Cl)C2(Cl)Cl (stereo not drawn) | inactive
CCNC[C@H](O)c1cccc(O)c1 | inactive

system: CP250; assay: as above; conditions: P. falciparum in erythrocytes, SYBR Green DNA, 72 h; series mostly up to 12.8 µM
Procedure, shortened: as §1

Compound | Potency
C[N+]1([O-])[C@@H]2CC(OC(=O)[C@@H](CO)c3ccccc3)C[C@@H]1[C@H]1O[C@H]12 (stereo partly drawn) | inactive
C[C@]12CC[C@H](O)CC1=CCC1C2CC[C@]2(C)C(=O)CC[C@@H]12 (stereo partly drawn) | inactive
ClC1=C(Cl)C2(Cl)C3C4CC(C5OC45)C3C1(Cl)C2(Cl)Cl (stereo not drawn) | inactive
CCNC[C@H](O)c1cccc(O)c1 | inactive

system: CP252; assay: as above; conditions: P. falciparum in erythrocytes, SYBR Green DNA, 72 h; series mostly up to 12.8 µM
Procedure, shortened: as §1

Compound | Potency
C[N+]1([O-])[C@@H]2CC(OC(=O)[C@@H](CO)c3ccccc3)C[C@@H]1[C@H]1O[C@H]12 (stereo partly drawn) | inactive
C[C@]12CC[C@H](O)CC1=CCC1C2CC[C@]2(C)C(=O)CC[C@@H]12 (stereo partly drawn) | inactive
ClC1=C(Cl)C2(Cl)C3C4CC(C5OC45)C3C1(Cl)C2(Cl)Cl (stereo not drawn) | inactive
CCNC[C@H](O)c1cccc(O)c1 | inactive

system: CP256; assay: as above; conditions: P. falciparum in erythrocytes, SYBR Green DNA, 72 h; series mostly up to 28.7 µM
Procedure, shortened: as §1

Compound | Potency
C[N+]1([O-])[C@@H]2CC(OC(=O)[C@@H](CO)c3ccccc3)C[C@@H]1[C@H]1O[C@H]12 (stereo partly drawn) | inactive
C[C@]12CC[C@H](O)CC1=CCC1C2CC[C@]2(C)C(=O)CC[C@@H]12 (stereo partly drawn) | inactive
ClC1=C(Cl)C2(Cl)C3C4CC(C5OC45)C3C1(Cl)C2(Cl)Cl (stereo not drawn) | inactive
CCNC[C@H](O)c1cccc(O)c1 | inactive

system: CP260; assay: as above; conditions: P. falciparum in erythrocytes, SYBR Green DNA, 72 h; series mostly up to 28.7 µM
Procedure, shortened: as §1

Compound | Potency
C[N+]1([O-])[C@@H]2CC(OC(=O)[C@@H](CO)c3ccccc3)C[C@@H]1[C@H]1O[C@H]12 (stereo partly drawn) | inactive
C[C@]12CC[C@H](O)CC1=CCC1C2CC[C@]2(C)C(=O)CC[C@@H]12 (stereo partly drawn) | inactive
CCNC[C@H](O)c1cccc(O)c1 | inactive

system: CP262; assay: as above; conditions: P. falciparum in erythrocytes, SYBR Green DNA, 72 h; series mostly up to 28.7 µM
Procedure, shortened: as §1

Compound | Potency
C[N+]1([O-])[C@@H]2CC(OC(=O)[C@@H](CO)c3ccccc3)C[C@@H]1[C@H]1O[C@H]12 (stereo partly drawn) | inactive
C[C@]12CC[C@H](O)CC1=CCC1C2CC[C@]2(C)C(=O)CC[C@@H]12 (stereo partly drawn) | inactive
CCNC[C@H](O)c1cccc(O)c1 | inactive

system: CP265; assay: as above; conditions: P. falciparum in erythrocytes, SYBR Green DNA, 72 h; series mostly up to 12.8 µM
Procedure, shortened: as §1

Compound | Potency
C[N+]1([O-])[C@@H]2CC(OC(=O)[C@@H](CO)c3ccccc3)C[C@@H]1[C@H]1O[C@H]12 (stereo partly drawn) | inactive
C[C@]12CC[C@H](O)CC1=CCC1C2CC[C@]2(C)C(=O)CC[C@@H]12 (stereo partly drawn) | inactive
CCNC[C@H](O)c1cccc(O)c1 | inactive

system: CP266; assay: as above; conditions: P. falciparum in erythrocytes, SYBR Green DNA, 72 h; series mostly up to 12.8 µM
Procedure, shortened: as §1

Compound | Potency
C[N+]1([O-])[C@@H]2CC(OC(=O)[C@@H](CO)c3ccccc3)C[C@@H]1[C@H]1O[C@H]12 (stereo partly drawn) | inactive
ClC1=C(Cl)C2(Cl)C3C4CC(C5OC45)C3C1(Cl)C2(Cl)Cl (stereo not drawn) | inactive
CCNC[C@H](O)c1cccc(O)c1 | inactive

system: CP269; assay: as above; conditions: P. falciparum in erythrocytes, SYBR Green DNA, 72 h; series mostly up to 28.7 µM
Procedure, shortened: as §1

Compound | Potency
C[N+]1([O-])[C@@H]2CC(OC(=O)[C@@H](CO)c3ccccc3)C[C@@H]1[C@H]1O[C@H]12 (stereo partly drawn) | inactive
ClC1=C(Cl)C2(Cl)C3C4CC(C5OC45)C3C1(Cl)C2(Cl)Cl (stereo not drawn) | inactive
CCNC[C@H](O)c1cccc(O)c1 | inactive

system: CP286; assay: as above; conditions: P. falciparum in erythrocytes, SYBR Green DNA, 72 h; series mostly up to 28.7 µM
Procedure, shortened: as §1

Compound | Potency
C[N+]1([O-])[C@@H]2CC(OC(=O)[C@@H](CO)c3ccccc3)C[C@@H]1[C@H]1O[C@H]12 (stereo partly drawn) | inactive
C[C@]12CC[C@H](O)CC1=CCC1C2CC[C@]2(C)C(=O)CC[C@@H]12 (stereo partly drawn) | inactive
CCNC[C@H](O)c1cccc(O)c1 | inactive

system: CP305; assay: as above; conditions: P. falciparum in erythrocytes, SYBR Green DNA, 72 h; series mostly up to 28.7 µM
Procedure, shortened: as §1

Compound | Potency
C[N+]1([O-])[C@@H]2CC(OC(=O)[C@@H](CO)c3ccccc3)C[C@@H]1[C@H]1O[C@H]12 (stereo partly drawn) | inactive
ClC1=C(Cl)C2(Cl)C3C4CC(C5OC45)C3C1(Cl)C2(Cl)Cl (stereo not drawn) | inactive
CCNC[C@H](O)c1cccc(O)c1 | inactive

system: CP315; assay: as above; conditions: P. falciparum in erythrocytes, SYBR Green DNA, 72 h; series mostly up to 28.7 µM
Procedure, shortened: as §1

Compound | Potency
C[N+]1([O-])[C@@H]2CC(OC(=O)[C@@H](CO)c3ccccc3)C[C@@H]1[C@H]1O[C@H]12 (stereo partly drawn) | inactive
ClC1=C(Cl)C2(Cl)C3C4CC(C5OC45)C3C1(Cl)C2(Cl)Cl (stereo not drawn) | inactive
CCNC[C@H](O)c1cccc(O)c1 | inactive

system: CP325; assay: as above; conditions: P. falciparum in erythrocytes, SYBR Green DNA, 72 h; series mostly up to 28.7 µM
Procedure, shortened: as §1

Compound | Potency
C[N+]1([O-])[C@@H]2CC(OC(=O)[C@@H](CO)c3ccccc3)C[C@@H]1[C@H]1O[C@H]12 (stereo partly drawn) | inactive
ClC1=C(Cl)C2(Cl)C3C4CC(C5OC45)C3C1(Cl)C2(Cl)Cl (stereo not drawn) | inactive
CCNC[C@H](O)c1cccc(O)c1 | inactive

system: CP329; assay: as above; conditions: P. falciparum in erythrocytes, SYBR Green DNA, 72 h; series mostly up to 28.7 µM
Procedure, shortened: as §1

Compound | Potency
C[N+]1([O-])[C@@H]2CC(OC(=O)[C@@H](CO)c3ccccc3)C[C@@H]1[C@H]1O[C@H]12 (stereo partly drawn) | inactive
ClC1=C(Cl)C2(Cl)C3C4CC(C5OC45)C3C1(Cl)C2(Cl)Cl (stereo not drawn) | inactive
CCNC[C@H](O)c1cccc(O)c1 | inactive

system: CP335; assay: as above; conditions: P. falciparum in erythrocytes, SYBR Green DNA, 72 h; series mostly up to 12.8 µM
Procedure, shortened: as §1

Compound | Potency
C[N+]1([O-])[C@@H]2CC(OC(=O)[C@@H](CO)c3ccccc3)C[C@@H]1[C@H]1O[C@H]12 (stereo partly drawn) | inactive
C[C@]12CC[C@H](O)CC1=CCC1C2CC[C@]2(C)C(=O)CC[C@@H]12 (stereo partly drawn) | inactive
CCNC[C@H](O)c1cccc(O)c1 | inactive

system: DFO2036; assay: as above; conditions: P. falciparum in erythrocytes, SYBR Green DNA, 72 h; series mostly up to 28.7 µM
Procedure, shortened: as §1

Compound | Potency
C[N+]1([O-])[C@@H]2CC(OC(=O)[C@@H](CO)c3ccccc3)C[C@@H]1[C@H]1O[C@H]12 (stereo partly drawn) | inactive
C[C@]12CC[C@H](O)CC1=CCC1C2CC[C@]2(C)C(=O)CC[C@@H]12 (stereo partly drawn) | inactive
ClC1=C(Cl)C2(Cl)C3C4CC(C5OC45)C3C1(Cl)C2(Cl)Cl (stereo not drawn) | inactive
CCNC[C@H](O)c1cccc(O)c1 | inactive
